Measurements: PubChem BioAssay AID1159580 (chemical genetic matrix, 2015)
The whole screen tested about 5,500 compounds, of which about 2,000 (36%) were called active. Another 18% or so got no clear call; they are omitted. Rule as the data show it: active = normalized growth mostly below about 0.91 (no sharp cut-off); inconclusive = no clear call, values can overlap the other calls; inactive = mostly above about 0.92. The list shows a part of the results.

Assay: chemical genetic growth profiling, strain panel (AID 1159580);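 also: tested at 20 µM; growth read once vehicle control cultures reached saturation at 30 °C; 1 = growth at the plate median or of vehicle wells; lower values mean less growth of the strain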
Details: S. cerevisiae deletion strains, growth OD

Measured: normalized growth

CN(C)CCc1c[nH]c2ccc(Cn3cncn3)cc12
inactive: locus YHR030C, strain SLT2, stronger effect = lower value 0.92 | locus YHR079C, strain IRE1, stronger effect = lower value 0.928 | locus YJL095W, strain BCK1, stronger effect = lower value 0.961 | locus YJR066W, strain TOR1, stronger effect = lower value 0.914 | locus YLR113W, strain HOG1, stronger effect = lower value 0.918 | locus YNL183C, strain NPR1, stronger effect = lower value 0.926 | locus YOR231W, strain MKK1, stronger effect = lower value 0.928 | locus YPL256C, strain CLN2, stronger effect = lower value 0.936

CC(N)=NCCC[C@H](N)C(=O)O
inactive: locus YAL040C, strain CLN3, stronger effect = lower value 1 | locus YCL061C, strain MRC1 (second series), stronger effect = lower value 1.01 | locus YDR363W, strain ESC2, stronger effect = lower value 1.01 | locus YER002W, strain NOP16, stronger effect = lower value 0.997 | locus YMR263W, strain SAP30, stronger effect = lower value 1.02 | locus YMR307W, strain GAS1, stronger effect = lower value 1.01 | locus YNL175C, strain NOP13, stronger effect = lower value 1.01 | locus YNL197C, strain WHI3, stronger effect = lower value 0.999 | locus YNL224C, strain SQS1, stronger effect = lower value 1 | locus YOR083W, strain WHI5 (second series), stronger effect = lower value 1.02 | locus YPL241C, strain CIN2, stronger effect = lower value 1.01
